Inconclusive results are not listed. Calls of active or inactive are those of the source. Calls come from the whole dose curve; as a rule, active = well fitted curve in the direction sought with a large enough effect; inconclusive = small, poorly fitted or top-dose-only effect, or another doubt; inactive = no such curve, though single readings can be large; an effect the other way counts as inactive or inconclusive. Starred links: 1 amine or outer side, 2 acyl side, 3 side chain; linkers in the order of their positions; H or OH if unused. Positions of bridges follow the written chain, without caps; N, C: chain ends. Non-standard residues stand in square brackets, D forms with d. Residues, ends and D or L forms follow the SMILES beside them. Chains are numbered I, II in the order given. Actinocin(9to1) = Cc1c2oc3c(C)ccc(C(=O)[*:1])c3nc-2c(C(=O)[*:2])c(N)c1=O; NMeV = CN[CH](C(=O)O)C(C)C; Sar = CNCC(=O)O
Columns and labels:
[1] = qHTS of pediatric cancer cell lines to identify multiple opportunities for drug repurposing: Confirmatory screen for Saos-2 cells (AID 1347127); note: nearly all actives have a fitted effect of over 60% in size; note: potency is the fitted concentration of half-maximal effect
Outline: (§1)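 Cells (500-1,000/well) in growth media were settled 5 h at 37 degrees C, then given compounds for 48 h. Viability was read as CellTiter-Glo luminescence. Primary runs used MIPE at 11 points (0.78 nM-46 µM) and NPC at 8 points (0.59 nM-46 µM); follow-ups used 11 points.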

[2] = qHTS of pediatric cancer cell lines to identify multiple opportunities for drug repurposing: Confirmatory screen for Rh18 cells (AID 1347125); note: nearly all actives have a fitted effect of over 55% in size; note: potency is the fitted concentration of half-maximal effect
Outline: as §1

[3] = qHTS of pediatric cancer cell lines to identify multiple opportunities for drug repurposing: Confirmatory screen for SK-N-SH cells (AID 1347129);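 note: cells exposed to compound for 48 h before viability read; nearly all actives have a fitted effect of over 60% in size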; note: potency is the fitted concentration of half-maximal effect
Outline: as §1

[4] = qHTS of pediatric cancer cell lines to identify multiple opportunities for drug repurposing: Confirmatory screen for OHS-50 cells (AID 1347128);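 note: compound exposure lasted 48 h at 37 degrees C; nearly all actives have a fitted effect of over 55% in size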; note: potency is the fitted concentration of half-maximal effect
Outline: as §1

[5] = system: Zika virus NS2B-NS3 protease (unlinked complex); test: Confirmatory screen GU AMC qHTS for Zika virus inhibitors (AID 1347153); note: nearly all actives have a fitted effect of over 70% in size;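 for Potency: enzyme at 25 nM with substrate at 10 µM below its Km of 18.3 µM; potency is the fitted concentration of half-maximal effect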
Outline: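 Unlinked NS2B-NS3 complex (25 nM) in 10 mM Tris-HCl pH 8.0, 0.01% Tween 20 preincubated 15 min with compound, then 10 microM Bz-Nle-KRR-AMC (Km 18.3 µM). Fluorescence change over 15 min, normalized, Hill-fitted.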

[6] = molecular target: Furin (Homo sapiens) (UniProt P09958); test: Furin counterscreen qHTS for Zika virus inhibitors (AID 1347149); note: nearly all actives have a fitted effect of over 70% in size; note: potency is the fitted concentration of half-maximal effect
Outline: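 Fluorogenic cleavage of BOC-RVRR-AMC (2 microM final, Km ~15 µM) was monitored (ex 340, em 450 nm) at 37C after 15 min RT preincubation of 5 nM furin with compounds in HEPES pH 7.0 buffer with CaCl2 and Triton X-100. Percent inhibition was fitted to a 4-parameter Hill curve.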

[7] = system: Zika virus NS2B-NS3 protease (linked construct); test: Confirmatory screen NINDS AMC qHTS for Zika virus inhibitors (AID 1347152); note: nearly all actives have a fitted effect of over 70% in size; note: potency is the fitted concentration of half-maximal effect
Outline: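 IC50s from 4-parameter Hill fits of percent inhibition, based on AMC fluorescence gain (340/450 nm) over 15 min with 10 microM Bz-Nle-KRR-AMC. Enzyme: 1 nM linked NS2B-NS3 in Tris-HCl pH 8.0; 15-min compound preincubation.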

[8] = qHTS of pediatric cancer cell lines to identify multiple opportunities for drug repurposing: Confirmatory screen for Rh30 cells (AID 1347126); note: potency is the fitted concentration of half-maximal effect; nearly all actives have a fitted effect of over 55% in size
Outline: as §1

[9] = system: Zika virus NS2B-NS3 protease (unlinked); test: Optimization of GU AMC qHTS for Zika virus inhibitors: Unlinked NS2B-NS3 protease assay (AID 1347151); note: series mostly up to about 52 µM; nearly all actives have a fitted effect of over 80% in size
Source text: Avindra Nath, Ph.D., National Institute of Neurological Disorders and Stroke (NINDS), Bethesda, MD
Radhakrishnan Padmanabhan, Ph.D., Georgetown University (GU), Washington D.C.
Zika Virus causes congenital defects, including microcephaly and is associated with Guillain-Barre syndrome, eningoencephalitis and myelitis in infected adult. […] Using a target-based approach, we hope to establish a screening paradigm to uncover novel, cell-active NS2B-NS3 protease (Zika Virus) specific inhibitors from NCATS' collection of small molecules using qHTS.
Early Translation Branch (ETB)
National Center for Advancing Translational Sciences (NCATS), Rockville, MD […]
Briefly, 3 microL of Zika virus unlinked NS2B-NS3 protease (25 nM for linked final concentration), in assay buffer (10 mM Tris-HCl pH 8.0 with 0.01% Tween 20) was dispensed into a 1,536-well solid-bottom black plate (Greiner Bio One, Monroe, NC). […] Plates were then read immediately on a ViewLux High-throughput CCD imager (PerkinElmer, Waltham, MA) equipped with standard UV fluorescence optics (340(30) nm excitation, 450(20) nm emission) then incubated (room temperature, protected from light) for 15 minutes (~20% conversion). The change in fluorescence intensity over the 15-minute reaction period was normalized against no-inhibitor and no-enzyme controls and the resulting percent inhibition data were fitted to a 4-parameter Hill equation. […]

Furin (Homo sapiens), sequence (P09958 whole entry, looked up): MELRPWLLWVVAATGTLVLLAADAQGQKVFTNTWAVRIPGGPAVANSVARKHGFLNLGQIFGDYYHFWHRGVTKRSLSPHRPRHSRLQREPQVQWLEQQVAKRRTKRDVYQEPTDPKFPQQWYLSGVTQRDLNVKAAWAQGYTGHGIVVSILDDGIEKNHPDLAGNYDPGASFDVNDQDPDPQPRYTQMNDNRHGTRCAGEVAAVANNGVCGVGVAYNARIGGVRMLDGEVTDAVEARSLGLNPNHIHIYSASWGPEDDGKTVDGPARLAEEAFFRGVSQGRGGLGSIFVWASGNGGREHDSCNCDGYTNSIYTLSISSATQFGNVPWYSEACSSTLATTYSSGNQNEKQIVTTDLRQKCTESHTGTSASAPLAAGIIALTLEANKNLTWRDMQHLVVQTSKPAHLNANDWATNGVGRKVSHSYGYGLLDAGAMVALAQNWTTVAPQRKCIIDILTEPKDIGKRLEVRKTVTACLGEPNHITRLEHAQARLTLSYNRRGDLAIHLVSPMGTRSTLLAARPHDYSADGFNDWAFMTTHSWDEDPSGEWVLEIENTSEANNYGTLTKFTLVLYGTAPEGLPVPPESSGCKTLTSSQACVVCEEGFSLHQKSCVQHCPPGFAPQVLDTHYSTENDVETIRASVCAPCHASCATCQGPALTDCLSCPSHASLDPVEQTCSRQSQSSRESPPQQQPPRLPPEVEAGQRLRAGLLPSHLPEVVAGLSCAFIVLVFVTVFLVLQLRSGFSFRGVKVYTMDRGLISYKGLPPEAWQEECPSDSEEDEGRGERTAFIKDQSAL

Which Potency [1] does the source give for `COc1cc(C=CC(=O)CC(=O)C=Cc2ccc(O)c(OC)c2)ccc1O` here?
The Potency was 33.9 µM (active).

For `CCN(CC)Cc1ccc2cc(COC(=O)Nc3ccc(C(=O)NO)cc3)ccc2c1`, which Potency [1] is on record?
The Potency was “inactive”.

Which Potency [2] does the source give for `Cc1c2oc3c(C)ccc(C(=O)NC4C(=O)NC(C(C)C)C(=O)N5CCCC5C(=O)N(C)CC(=O)N(C)C(C(C)C)C(=O)OC4C)c3nc-2c(C(=O)NC2C(=O)NC(C(C)C)C(=O)N3CCCC3C(=O)N(C)CC(=O)N(C)C(C(C)C)C(=O)OC2C)c(N)c1=O` (stereo not drawn) (I: TVP[Sar][NMeV] / II: TVP[Sar][NMeV]; ester I:1-I:C, II:1-II:C; linker I:N-II:N via Actinocin(9to1); configuration not given here) here?
Its Potency is 0.0293 µM (active).

What about the Potency [3] of the same molecule?
Its Potency is 0.0187 µM (active).

What does the source list for `COc1cc([C@@H]2c3cc4c(cc3[C@@H](O[C@@H]3O[C@@H]5CO[C@@H](c6cccs6)O[C@@H]5[C@H](O)[C@@H]3O)[C@H]3COC(=O)[C@H]23)OCO4)cc(OC)c1O`?
Potency [2]: 1.31 µM (active); Potency [3]: 3.32 µM (active)

Which results are given for `CC(C=CC1=C(C)CCCC1(C)C)=CC=CC(C)=CC(=O)Nc1ccc(O)cc1`?
Potency [2]: 42.7 µM (active); Potency [4]: 42.7 µM (active)

For `O=C1c2c(O)cccc2[C@@H]([C@@H]2O[C@H](CO)[C@@H](O)[C@H](O)[C@H]2O)c2cc(CO)cc(O)c21`, which Potency [4] is on record?
The Potency was “inactive”.

Which results are given for `CO[C@@H]1[C@@H](O)[C@H](O)[C@@H](n2c3c(Cl)cccc3c3c4c(c5c6cccc(Cl)c6[nH]c5c32)C(=O)NC4=O)O[C@@H]1CO`?
Potency [2]: 6.57 µM (active); Potency [4]: 2.61 µM (active)

With `O=C1NCCc2[nH]c(-c3ccncc3)cc21` as the molecule, how does the Potency [1] read?
Its Potency is 3.69 µM (active).

What about the Potency [4] of the same molecule?
The Potency was 2.93 µM (active).

Which Potency [2] does the source give for `COc1ccc2c(c1OC)C(=O)OC2[C@H]1c2c(cc3c(c2OC)OCO3)CCN1C` (stereo partly drawn) here?
The Potency was “inactive”.

What about the Potency [1] of the same molecule?
Its Potency is “inactive”.

What about the Potency [3] of the same molecule?
Its Potency is “inactive”.

With `Cc1ccc(-n2[nH]c(C)c(N=Nc3cccc(-c4cccc(C(=O)O)c4)c3O)c2=O)cc1C` as the molecule, how does the Potency [5] read?
Its Potency is 15.2 µM (active).

With `CNC(=O)c1cccc(-c2ccc3c(N4CCOC[C@H]4C)nc(N4CCOC[C@H]4C)nc3n2)c1` as the molecule, how does the Potency [6] read?
The Potency was “inactive”.

And the Potency [7]?
The Potency was “inactive”.

What about the Potency [5] of the same molecule?
The Potency was “inactive”.

Which Potency [6] does the source give for `COc1ccc(S(=O)(=O)Nc2cc(-c3c(O)ccc4ccccc34)c(O)c3ccccc23)cc1` here?
The Potency was “inactive”.

And the Potency [7]?
Its Potency is 19.2 µM (active).

And the Potency [5]?
The Potency was 24.1 µM (active).

For `NC(=O)Nc1cc(-c2ccc(CN3CCOCC3)cc2)sc1C(N)=O`, which Potency [3] is on record?
Its Potency is 14.8 µM (active).

For `CCC(C(=O)O)C1CCC(C)C(C(C)C(O)C(C)C(=O)C(CC)C2OC3(C=CC(O)[C@@]4(CC[C@](C)(C5CC[C@@](O)(CC)C(C)O5)O4)O3)C(C)CC2C)O1` (stereo partly drawn), which Potency [4] is on record?
Its Potency is 0.369 µM (active).

And the Potency [3]?
Its Potency is 5.9 µM (active).

With `Nc1nc2c(c(=O)[nH]1)N(C=O)[C@H](CNc1ccc(C(=O)N[C@@H](CCC(=O)O)C(=O)O)cc1)CN2` as the molecule, how does the Potency [2] read?
Its Potency is “inactive”.

What about the Potency [1] of the same molecule?
Its Potency is “inactive”.

And the Potency [3]?
The Potency was “inactive”.

Which results are given for `Cc1cnc(Nc2ccc(CN3CCOCC3)cc2)nc1Nc1cccc(S(=O)(=O)NC(C)(C)C)c1`?
Potency [2]: 9.27 µM (active); Potency [1]: 9.27 µM (active); Potency [3]: 5.26 µM (active)

For `CNC(=O)Nc1ccc(-c2nc(N3CC4CCC(C3)O4)c3cnn(C4CCC5(CC4)OCCO5)c3n2)cc1`, which Potency [2] is on record?
The Potency was 0.233 µM (active).

What about the Potency [4] of the same molecule?
Its Potency is 3.29 µM (active).

What about the Potency [3] of the same molecule?
Its Potency is 1.32 µM (active).

What does the source list for `COc1cc(C[C@@H](CO)[C@H](CO)Cc2ccc(O)c(OC)c2)ccc1O`?
Potency [2]: inactive; Potency [4]: inactive; Potency [3]: inactive

With `CC(C)NC[C@@H](C(=O)N1CCN(c2ncnc3c2[C@H](C)C[C@H]3O)CC1)c1ccc(Cl)cc1` as the molecule, how does the Potency [8] read?
The Potency was 8.27 µM (active).

Which Potency [4] does the source give for `CC(N[C@H]1CCCC[C@H]1NC(=O)c1ccc(Cl)cc1)c1cccc2ccccc12` (stereo partly drawn) here?
The Potency was 20.8 µM (active).

What about the Potency [3] of the same molecule?
The Potency was 9.35 µM (active).

Which results are given for `C[C@@H](NCc1cc2ccccc2[nH]1)c1cccc2ccccc12`?
Potency [7]: inactive; Potency [5]: inactive

Which results are given for `CC[C@]12C=CCN3CC[C@@]4(c5cc([C@@]6(C(=O)OC)C[C@H]7C[C@@H](C(C)(F)F)CN(Cc8c6[nH]c6ccccc86)C7)c(OC)cc5N(C)[C@H]4[C@@](O)(C(=O)OC)[C@H]1OC(C)=O)[C@@H]32`?
Potency [2]: inactive; Potency [1]: inactive; Potency [3]: inactive

Which outcome [9] does the source give for `CCCCCCCCc1ccc(CCC(N)(CO)CO)cc1` here?
The outcome was “inactive”.

What about the Potency [7] of the same molecule?
The Potency was “inactive”.

What about the Potency [5] of the same molecule?
The Potency was “inactive”.

Which results are given for `C[C@H]1COc2c(N3CCN(C)CC3)c(F)cc3c(=O)c(C(=O)O)cn1c23`?
Potency [6]: 24.1 µM (active); Potency [7]: 24.1 µM (active)

Which results are given for `CC(=O)O[C@H]1C[C@@H]2CC[C@H]3[C@H]4C[C@H]([N+]5(C)CCCCC5)[C@@H](OC(C)=O)[C@@]4(C)CC[C@@H]3[C@@]2(C)C[C@H]1N1CCCCC1`?
Potency [2]: 10.4 µM (active); Potency [3]: 20.9 µM (active)

From PubChem BioAssay (NCATS)
